Experimental data as given in PubChem BioAssay.
Active and inactive are the calls of the source.

Key:
[1] = anti-His antibody binders, primary screen, artefact control for SMM control protein annotation, biochemical, small-molecule microarray, 635 nm fluorescence (AID 1128); details: anti-His Alexa647 antibody binding, higher = more signal;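 note: score merges feature fluorescence with signal-to-noise for each printed compound spot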
[2] = test system: Human papillomavirus type 1a E7 protein (residues 1-88); test: HPV1a E7 small-molecule binders, primary screen, biochemical, small-molecule microarray, residues 1-88, 635 nm (AID 1129); details: small-molecule microarray binding, fluorescence 635 nm; higher = more signal
[3] = biological target: Focal adhesion kinase 1 (Homo sapiens) (UniProt Q05397); test: small-molecule microarray binders of FAK, primary screen, biochemical, 635/667 nm fluorescence, BSA, DTT (AID 1130); details: PTK2 binding, 635 nm fluorescence, higher = more signal;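 note: composite of spot emission at 667 nm and signal to noise over triplicate slides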
[4] = test system: Fibrinogen (Alexa647-labelled); test: fibrinogen binders on compound microarrays, profiling panel, artefact control for SMM control-protein annotation, biochemical, small-molecule microarray, 635/667 nm fluorescence (AID 1131); details: fibrinogen-A647 binding fluorescence, higher = more signal;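 note: z-score merges 667 nm fluorescence with per-spot signal-to-noise over triplicate slides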
[5] = biological target: Follistatin (Homo sapiens) (UniProt P19883); test: follistatin binders on small-molecule microarrays, primary screen, biochemical, small-molecule microarray, 635/667 nm fluorescence (AID 1132); details: FST binding, 635 nm fluorescence, higher = more signal
[6] = biological target: Fibroblast growth factor 2 (Homo sapiens) (UniProt P09038); test: FGF2 binders on small-molecule microarrays, primary screen, biochemical, small-molecule microarray, 635/667 nm fluorescence (AID 1133); details: small-molecule microarray binding, FGF2, fluorescence 635/667; higher = more signal
[7] = mitochondrial membrane potential change in A549 cells, profiling panel, cell-based, JC-1 fluorescence, basal, 24 h, 100 nL (AID 1138); details: higher = more signal;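 note: A549 lung adenocarcinoma cells under basal conditions with no added stimulus; test concentration not given here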
[8] = test system: Lefty1; test: Lefty1 binders on small-molecule microarrays, primary screen, biochemical, small-molecule microarray, 635/667 nm fluorescence (AID 1139); details: small-molecule microarray binding, fluorescence 635/667; higher = more signal
[9] = test system: wheat germ agglutinin (Triticum aestivum), Alexa647-labelled; test: wheat germ agglutinin binders on compound microarrays, profiling panel, artefact control for SMM control-protein annotation, biochemical, small-molecule microarray, 635/667 nm fluorescence (AID 1140); details: WGA-A647 binding, 635 nm fluorescence, higher = more signal;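 note: score merges 667 nm feature emission with signal to noise over triplicate slides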
[10] = biological target: Luciferin 4-monooxygenase (Photinus pyralis) (UniProt P08659); test: firefly luciferase enzyme inhibitors, primary screen, biochemical, luminescence, purified enzyme, 2006 set (AID 1141); details: SteadyGlo luminescence, 30 min, higher = more signal, called active from +8 up or from −8 down;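 note: cell-free assay with purified firefly luciferase at 100 ng per well in PBS; test concentration not given here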
Luciferin 4-monooxygenase (Photinus pyralis), sequence (P08659 whole entry, looked up): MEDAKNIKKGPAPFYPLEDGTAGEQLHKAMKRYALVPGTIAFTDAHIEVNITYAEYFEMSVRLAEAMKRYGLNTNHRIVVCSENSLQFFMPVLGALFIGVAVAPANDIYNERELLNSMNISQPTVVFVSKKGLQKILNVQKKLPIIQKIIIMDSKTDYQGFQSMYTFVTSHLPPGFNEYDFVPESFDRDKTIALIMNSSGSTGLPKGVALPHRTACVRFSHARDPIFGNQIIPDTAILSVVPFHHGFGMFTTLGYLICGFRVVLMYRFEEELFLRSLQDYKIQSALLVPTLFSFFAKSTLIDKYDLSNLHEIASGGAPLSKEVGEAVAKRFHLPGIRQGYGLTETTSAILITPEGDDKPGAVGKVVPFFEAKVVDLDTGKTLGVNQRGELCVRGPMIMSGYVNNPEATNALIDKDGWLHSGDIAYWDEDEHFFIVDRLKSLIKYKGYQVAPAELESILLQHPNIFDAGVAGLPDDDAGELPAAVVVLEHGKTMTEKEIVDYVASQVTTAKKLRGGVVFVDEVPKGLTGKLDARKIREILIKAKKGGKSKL

Focal adhesion kinase 1 (Homo sapiens), sequence (Q05397 whole entry, looked up): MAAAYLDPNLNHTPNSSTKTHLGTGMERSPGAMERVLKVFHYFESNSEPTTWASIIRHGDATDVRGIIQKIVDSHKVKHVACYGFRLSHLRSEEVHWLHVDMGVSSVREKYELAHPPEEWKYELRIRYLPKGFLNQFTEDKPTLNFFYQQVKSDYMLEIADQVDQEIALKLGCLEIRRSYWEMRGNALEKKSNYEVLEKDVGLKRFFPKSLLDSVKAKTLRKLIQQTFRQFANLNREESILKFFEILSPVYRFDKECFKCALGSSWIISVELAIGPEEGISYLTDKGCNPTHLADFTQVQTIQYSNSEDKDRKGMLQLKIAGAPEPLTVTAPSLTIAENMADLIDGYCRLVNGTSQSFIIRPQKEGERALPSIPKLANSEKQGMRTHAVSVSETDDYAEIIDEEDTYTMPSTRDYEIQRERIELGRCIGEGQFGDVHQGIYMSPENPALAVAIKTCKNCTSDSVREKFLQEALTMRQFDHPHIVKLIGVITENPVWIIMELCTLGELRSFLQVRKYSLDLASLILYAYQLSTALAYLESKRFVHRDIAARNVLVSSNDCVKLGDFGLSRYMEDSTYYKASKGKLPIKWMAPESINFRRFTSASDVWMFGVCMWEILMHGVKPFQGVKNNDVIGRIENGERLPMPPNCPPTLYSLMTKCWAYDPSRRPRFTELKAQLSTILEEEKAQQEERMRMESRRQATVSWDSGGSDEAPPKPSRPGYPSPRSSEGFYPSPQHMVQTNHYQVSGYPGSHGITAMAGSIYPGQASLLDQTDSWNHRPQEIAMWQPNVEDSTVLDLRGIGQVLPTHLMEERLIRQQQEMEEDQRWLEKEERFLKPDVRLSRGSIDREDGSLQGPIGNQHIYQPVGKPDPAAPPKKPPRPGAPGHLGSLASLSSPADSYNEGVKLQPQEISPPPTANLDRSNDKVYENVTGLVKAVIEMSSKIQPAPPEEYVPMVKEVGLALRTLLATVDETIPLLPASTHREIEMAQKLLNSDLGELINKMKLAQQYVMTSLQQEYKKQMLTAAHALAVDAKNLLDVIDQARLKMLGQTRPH
Follistatin (Homo sapiens), sequence (P19883 whole entry, looked up): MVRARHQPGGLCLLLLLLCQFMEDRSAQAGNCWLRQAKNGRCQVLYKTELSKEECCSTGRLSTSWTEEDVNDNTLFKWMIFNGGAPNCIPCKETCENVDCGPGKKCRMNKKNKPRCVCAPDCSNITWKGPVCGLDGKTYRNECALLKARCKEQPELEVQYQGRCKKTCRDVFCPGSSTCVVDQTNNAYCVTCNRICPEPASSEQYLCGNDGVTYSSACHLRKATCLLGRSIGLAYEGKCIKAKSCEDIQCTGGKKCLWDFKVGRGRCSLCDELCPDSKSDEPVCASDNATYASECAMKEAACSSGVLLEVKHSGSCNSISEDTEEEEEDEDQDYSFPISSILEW
Fibroblast growth factor 2 (Homo sapiens), sequence (P09038 whole entry, looked up): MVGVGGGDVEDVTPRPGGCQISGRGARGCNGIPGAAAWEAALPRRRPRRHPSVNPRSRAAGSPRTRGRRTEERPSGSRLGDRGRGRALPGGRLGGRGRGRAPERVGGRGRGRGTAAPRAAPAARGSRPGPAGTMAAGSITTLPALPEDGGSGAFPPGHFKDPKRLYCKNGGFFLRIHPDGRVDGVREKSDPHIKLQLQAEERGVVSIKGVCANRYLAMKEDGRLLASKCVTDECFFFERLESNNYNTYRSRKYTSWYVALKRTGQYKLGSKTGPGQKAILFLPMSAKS

| Structure (SMILES) | composite z-score [1] | composite z-score [2] | composite z-score [3] | composite z-score [4] | composite z-score [5] | composite z-score [6] | z-score [7] | composite z-score [8] | composite z-score [9] | z-score [10] |
| --- | --- | --- | --- | --- | --- | --- | --- | --- | --- | --- |
| COc1ccc(O[C@H]2C=C[C@@H](c3ccccc3)O[C@@H]2CON=C[C@@H](C)[C@H](OCc2ccccc2)C(C)C)cc1 | 0.901 | -1.26 | -0.302 | -1.41 | -0.675 | -0.76 | 1.96 | -0.214 | 0.12 | 0.0017 (inactive) |
| CC(C)=NOCc1ccc(-c2cc(-c3ccccc3)no2)cc1 | 0.0906 | 0.272 | 0.0171 | 0.108 | 0.0806 | 0.437 | -0.405 | 0.003 | -0.477 | 0.534 (inactive) |
| CC(CCN1CCc2nc(-c3ccccc3)c(-c3ccccc3)cc2C1)=NO[C@H](C)c1cn([C@@H]2COC[C@H]2O)nn1 | 0.124 | 0.915 | 0.0127 | 0.717 | 0.438 | 0.0208 | 1.17 | 0.712 | 0.224 | -0.475 (inactive) |
| O=C1O[C@@H](c2ccccc2)[C@@H](c2ccccc2)N2[C@@H](c3ccc(O)cc3)[C@]3(C(=O)Nc4ccccc43)[C@@H](C(=O)O)[C@H]12 | 3.02 | 1.2 | 0.49 | 0.508 | -0.167 | -0.352 | -0.517 | -0.351 | 0.547 | -0.0041 (inactive) |
| O=C1O[C@@H](c2ccccc2)[C@@H](c2ccccc2)N2[C@@H](c3ccc(OCCO)cc3)[C@]3(C(=O)Nc4ccc(C#CCCO)cc43)[C@@H](C(=O)N3CCCCCCC3)[C@H]12 | 1.86 | 1.17 | 0.782 | 0.965 | 1.39 | 0.585 | -0.287 | 1.56 | 1.35 | -1.62 (inactive) |
| CN1C(=O)C2C=CC(C(O)c3ccc(I)cc3)N(NC(=O)OC(C)(C)C)C2C1=O (stereo not given) | 0.131 | 1.25 | 0.739 | 0.974 | 0.669 | -0.0956 | -0.317 | -0.119 | 0.743 | 0.607 (inactive) |
| CO[C@@H]1COC(=O)CC=C[C@@H](C)[C@@H]2C=C[C@@H](O)[C@@H](COC(=O)CC=C[C@H]1C)O2 | 0.235 | -0.912 | -0.0662 | -1.24 | 1.33 | 1.1 | -0.443 | 1.47 | -0.38 | -2.29 (inactive) |
| C[C@@H]1C=CCC(=O)OC[C@H](C)C(=O)N[C@@H](C)C(=O)OC1 | -0.181 | -0.479 | 1.32 | -0.096 | 0.302 | 1.09 | -0.944 | 0.921 | -0.323 | 1.04 (inactive) |
| CCc1cc2c(nc1CC)CCN(CCC(C)=NOC[C@@H](O)[C@H]1O[C@@H]3OC(C)(C)O[C@@H]3[C@H]1O)C2 | 0.29 | -0.0321 | -0.113 | 0.572 | 0.187 | 0.106 | 0.489 | 0.446 | 0.878 | -0.0353 (inactive) |
| CO[C@@H]1COC(=O)CCC[C@@H](C)[C@H](OC)COC(=O)[C@H](Cc2ccccc2)NC(=O)CC=C[C@H]1C | 0.393 | -2.53 | -0.268 | -0.876 | 1.29 | 0.273 | -0.972 | 0.978 | -0.271 | -0.418 (inactive) |
| C=CC[C@@H]1C=C[C@H](ON=Cc2ccc(C(=O)N3[C@H](c4ccc(C)cc4)[C@@H](C)CC[C@H]3C(=O)OC)cc2)[C@@H](CO)O1 | -0.672 | 0.973 | 0.181 | 0.302 | 0.333 | 0.646 | -0.154 | 0.387 | 0.0608 | 1.27 (inactive) |
| COC(=O)CC=C[C@H](C)[C@@H](OCc1ccccc1Br)C(C)C | 0.219 | -0.161 | 0.0767 | -0.263 | 0.292 | -0.0207 | 1.32 | 0.646 | 0.0141 | -0.401 (inactive) |
| COC(=O)CC1OC1[C@H](C)[C@@H](OC)C(C)C (stereo not given in full) | -0.0177 | 0.212 | -0.405 | 0.745 | 0.623 | 0.443 | 3.01 | 0.786 | 0.733 | -1.73 (inactive) |
| COc1ccc(O[C@H]2C=C[C@@H](c3ccccc3)O[C@@H]2COC(=O)CCC(C)=NOCC[C@@H]2C=C[C@H](OC(C)=O)[C@@H](COC(C)=O)O2)cc1 | 0.545 | -0.129 | 0.151 | 0.351 | 0.612 | 0.168 | 0.213 | 0.342 | 0.193 | 1.03 (inactive) |
| CN1C(=O)C2C(C1=O)C1C=C(CCCO)C2C(c2ccc(CN3CCCC3)cc2)N1C (stereo not given) | -0.0122 | -0.329 | 0.0551 | -1.58 | -0.227 | -0.052 | -1.01 | -0.0306 | -0.236 | 0.53 (inactive) |
| CO[C@@H]1COC(=O)CCC[C@@H](C)[C@H](OC)COC(=O)CCC[C@H]1C | 0.463 | 0.077 | -0.217 | -0.0557 | 0.513 | 0.685 | -0.598 | 0.958 | -0.261 | 1.17 (inactive) |
| CCCC[C@@H]1C[C@H]1[C@@H](NS(=O)(=O)c1cccc2cccnc12)c1ccc(-c2ccccc2)cc1 | 0.983 | 1.08 | 0.479 | -0.809 | 0.0634 | -1.06 | 0.164 | -0.805 | 0.366 | 0.633 (inactive) |
| Cc1cc2c(nc1C)CCCN2CC(C)ON=C1[C@H]2CCn3c(=O)n(-c4ccccc4)c(=O)n3[C@H]2[C@H](O)[C@@H]2O[C@H]12 (stereo not given in full) | -0.674 | 0.304 | 0.515 | 0.342 | 0.687 | 0.56 | -0.562 | 0.703 | 0.075 | 0.424 (inactive) |
| CC(C)c1ccc(NN2C(C(O)c3ccc4c(c3)OCO4)C=CC3C(=O)N(c4ccccc4)C(=O)C32)cc1 (stereo not given) | 1.57 | 1.19 | 0.477 | 1.04 | 1.02 | -0.146 | -0.726 | 0.545 | 0.881 | -1.72 (inactive) |
| COCCOC(=O)N1C(=O)[C@@]2(c3cc(C#Cc4ccc(OC)cc4)ccc31)[C@H](C(=O)N1CCN(c3ncccn3)CC1)[C@H]1C(=O)O[C@H](c3ccccc3)[C@H](c3ccccc3)N1[C@@H]2c1ccc(OCCO)cc1 | 0.233 | 0.202 | 0.253 | 0.274 | 1.26 | 1.06 | -1.15 | 0.786 | 0.769 | -0.411 (inactive) |
| CCOC(=O)[C@H](Cc1ccccc1)NC(=O)CCC1CC(OC(=O)NCc2ccc3c(c2)OCO3)CC2(CCCC(COC(=O)NCC(c3ccccc3)c3ccccc3)O2)O1 (stereo not given in full) | 0.98 | 1.2 | 0.231 | 0.0058 | 0.83 | 0.555 | 0.803 | 0.579 | 0.477 | 0.635 (inactive) |
| CC(=O)OC[C@H]1O[C@H](CCON=C[C@@H](C)[C@H](OCc2ccccc2)C(C)C)C=C[C@@H]1OC(C)=O | -0.508 | 0.193 | -0.101 | 0.797 | 0.319 | 0.274 | -0.808 | 0.325 | 0.156 | 1.26 (inactive) |
| CCOC(=O)C1=CCC(c2cc3ccccc3[nH]2)NC1 (stereo not given) | 0.693 | 1.13 | 1.22 | -0.288 | 1.12 | -0.356 | 0.642 | -0.439 | 1.06 | -3.19 (inactive) |
